According to PubChem BioAssay AID652126 (The Scripps Research Institute Molecular Screening Center, 2013):
Screen size: about 370,000 compounds; about 3,700 (1%) were called active. The full list was thinned out, with actives kept by preference. Values without a mark were called inactive.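 Rule for the calls: active = activation above the mean over all tested compounds plus 3 SD (cut at about 0.9% in these data); inactive = the rest.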

What follows are compounds tested on Nuclear hormone receptor DAF-12 (Strongyloides stercoralis) (assay: S. stercoralis DAF-12 nuclear receptor activators, primary screen, cell-based, luminescence, HEK293, GRIP1 co-expression, lit1-tk-luc (AID 652126;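 note: 0% = DMSO-only wells and 100% = 3 µM delta7-dafachronic acid wells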)). Conditions: HEK293 ssDAF-12/GRIP1 lit1-tk-luc reporter, at 6.8 µM, hits give high values, % of 3 µM dafachronic acid response.
With `COc1ccc(C2CC=C(C(=O)O)C(c3ccccc3F)N2S(=O)(=O)c2ccc(C)cc2)cc1OC` (stereo not drawn) the activation was 1.37% (active). With `COc1ccc(C(=O)OCCN2CCN(C3CN(Cc4cn(Cc5ccccc5F)nn4)S(=O)(=O)C3)CC2)cc1OC` (stereo not drawn) the activation was -1.83%. Compound `C=C(C)C#CC(Cc1ccccc1)N(CC1CC1)/C(N)=N/C(=O)OCc1ccccc1` (stereo not drawn) has an activation of -1.98%. In the case of `Clc1ccc(Nc2ccc3ccccc3n2)cc1`, the activation was 2.58% (active). `COC(=O)[C@]12C[C@H](CC(=O)NCc3cccc4ccccc34)C(=O)N(CCc3ccc(OC)c(OC)c3)C1=C[C@H](C1CCCC1)O[C@@H]2C` was tested, and the activation was -0.95%. For `CCCCC(=O)N[C@@H]1CC[C@@]23CCCN2C(=O)CCC[C@H]3[C@H]1C`, the activation was -1.42%. `Cc1cccc(Nc2nc(-c3ccccc3)cs2)n1` was tested, and the activation was 2.9% (active). `CC(=O)N1CCCN(C2=Nc3ccccc3Sc3ccccc32)CC1` was tested, and the activation was -1.69%. `COc1cccc(Cn2cc(COC(=O)Nc3ccc(F)cc3)nn2)c1` gave an activation of -0.68%. With `O=C(Nc1cc(F)cc(F)c1)OC1CCC12CCC(c1ccccc1)CC2` (stereo not drawn) the activation was -1.11%. `Cc1c(C(N)=O)sc2ncn(CCOc3ccccc3)c(=O)c12` was tested, and the activation was -2.14%. `Cc1c(C(=O)NC2CCCCC2)oc2ccccc12` was tested, and the activation was -0.81%. In the case of `NC(=O)c1c(Nc2nc3c(F)cccc3s2)sc2c1CCCC2`, the activation was 1.29% (active). For `CN(C)c1nc(N)nc(CSc2ccccn2)n1`, the activation was -1.25%. Compound `COc1ccc(CN(CCN2CCOCC2)C(=O)c2ccc(C)cc2)cc1OC` has an activation of -0.08%. In the case of `CC(C)NC(=O)CSc1nnc(COc2ccccc2Cl)o1`, the activation was 1.16% (active). `Cc1ccc(-c2nc(C3CCCN(S(=O)(=O)c4ccc(Br)s4)C3)no2)cc1` (stereo not drawn) was tested, and the activation was -1.49%. For `CNc1nc(Nc2ccc(C)c(Cl)c2)nc(N)c1[N+](=O)[O-]`, the activation was 2.25% (active). `Cc1ccc(NC(=O)c2cc3ccccc3o2)cc1` was tested, and the activation was 2.98% (active). In the case of `CCOc1ncccc1C(=O)Nc1ccc(S(=O)(=O)Nc2nc(C)cc(C)n2)cc1`, the activation was -0.22%. In the case of `CC12CCC(C(=O)N3CCN(c4ncccn4)CC3)(c3nc4ccccc4nc31)C2(C)C` (stereo not drawn), the activation was -1.52%. For `Cc1nnc(-c2ccc(Oc3ccc(C)c(C)c3)c([N+](=O)[O-])c2)o1`, the activation was -0.81%. For `CCOC(=O)c1c(N)sc2c1CCCC2=O`, the activation was 1.3% (active). For `Cc1ccc(OCc2nnc(SC/C=C/c3ccccc3)n2Cc2ccco2)cc1`, the activation was -1.7%. `CN(C(N)=NC(=O)/C=C/c1ccccc1)C(C#Cc1ccccc1)Cc1ccccc1` (stereo not drawn) was tested, and the activation was -1.31%. Work on `Oc1cc2c(cc1O)CN(C(=S)NCCc1ccc(Cl)cc1)CCC2` yielded an activation of -1.68%. With `CCN(CC)C(=O)CC[C@H]1CC[C@]2(CCCN(Cc3ccc(Cl)cc3)C2)O1` the activation was -0.21%. Compound `COc1ccc(Cn2ccc3ccc(-c4ccc5ccn(Cc6ccccc6C)c5c4)cc32)cc1` has an activation of -0.43%. In the case of `N#Cc1ccc(OC[C@@H](O)CN2CCC(C(O)(c3ccccc3)c3ccccc3)CC2)c(F)c1`, the activation was -1.58%. For `CCC(C)(C)NC(=O)CN(C(=O)CCC(=O)Nc1nccs1)c1ccc2c(c1)OCO2`, the activation was 1.27% (active). Work on `N#CC(=C1SC=CS1)c1nc(-c2ccccc2)cs1` yielded an activation of 0.19%. For `Cc1ccc(CCNC(=O)c2ccc3nc4ccccc4c(=O)n3c2)cc1`, the activation was -1.47%. In the case of `CCc1nonc1NC(=O)c1oc2ccc(Cl)cc2c1C`, the activation was -0.87%. Compound `COC(=O)c1ccc(-n2cnc3ccccc32)nc1` has an activation of -0.78%. With `O=C(CN1CCc2ccccc2C1)Nc1cccc(S(=O)(=O)N2CCOCC2)c1` the activation was -0.91%. With `Cc1cc(C)cc(NC(=O)N2CCC(N(C)CCC(C)C)CC2)c1` the activation was -1.43%. For `C=CCn1c(SCC(=O)/C(C#N)=C(\C)N)nc2sc(C)c(C)c2c1=O`, the activation was -1.37%. In the case of `Cc1ccc(-n2c(SCC(=O)Nc3cccc4ccccc34)nnc2-c2ccco2)cc1`, the activation was -0.86%. `Oc1ccc(/C=C/c2c(F)cccc2F)c2cccnc12` was tested, and the activation was -1.91%. With `Cc1cc(C)nc(Nc2n[nH]c(-c3ccccc3N)n2)n1` the activation was 1.05% (active). In the case of `Cc1cc(C)n2ncc(C(=O)Nc3ccc4c(c3)OCCO4)c2n1`, the activation was -1.35%. `CCC(C)(C)NC(=O)CN(C(=O)CCC(=O)Nc1cc(C)ccn1)c1ccc2c(c1)OCCO2` showed an activation of -1.73%. In the case of `Cc1nc2ccccc2n1CC(O)c1ccccc1` (stereo not drawn), the activation was -1.14%. With `Cc1ccccc1NC(=O)Cn1nnc(-c2ccccc2F)n1` the activation was -0.75%. With `CCOC(=O)c1ccccc1NC(=O)c1c(N)n(C)c(=O)[nH]c1=O` the activation was -0.82%. Compound `Cc1cc(NS(=O)(=O)c2ccc(NC(=O)CSc3nnc(SCc4ccc(F)cc4)s3)cc2)nc(C)n1` has an activation of -1.33%. In the case of `CCN(CC)S(=O)(=O)c1ccc(NC(=O)c2cccnc2Cl)c(NC(=O)c2cccnc2Cl)c1`, the activation was -0.9%. `Cn1c(SCC(=O)c2cccs2)nnc1-c1ccco1` was tested, and the activation was -0.1%. For `COc1cc(NC(=O)C2CCCN(S(=O)(=O)c3ccc(C(C)(C)C)cc3)C2)cc(OC)c1` (stereo not drawn), the activation was -0.79%. `N[C@@H](Cc1ccccc1)C(=O)N1CCC[C@@H]1C(=O)N1CCC2CCN(S(=O)(=O)c3ccccc3)CC21` (stereo partly drawn) gave an activation of -0.75%. `COc1ccccc1Cc1c(-c2ccc(Cl)cc2)nc2c3ccccc3ccn12` was tested, and the activation was 0.62%. With `O=c1onc(-c2c(F)cccc2F)n1-c1ccccc1Cl` the activation was 1.01% (active). Work on `Cc1ccc(S(=O)(=O)N2[C@@H](c3cccc(Cl)c3)C(C(=O)O)=CC[C@H]2c2ccc(Cl)c(Cl)c2)cc1` yielded an activation of -1.12%. For `COc1ccc(CSc2nnc(-c3cccc(C)c3)n2C)cc1`, the activation was -1.19%. In the case of `Cc1ccc(NC(=O)Cc2nc(COC(=O)C(C)NS(=O)(=O)c3ccc(C)cc3)cs2)cc1` (stereo not drawn), the activation was 0.98% (active). For `Brc1ccc2nc(N3CCCC3)sc2c1`, the activation was 1.8% (active). Work on `COc1ccc(S(=O)(=O)N2CCOCC2)cc1C(=O)NC1CCCCC1` yielded an activation of -1.6%. `O=C(Nc1ccc(Br)cc1)OCCN1C(=O)CCC12CCC(c1ccccc1)CC2` (stereo not drawn) showed an activation of -0.35%. In the case of `O=C(c1cn2ccccc2n1)N1CCc2c([nH]c3ccccc23)C1c1ccccn1` (stereo not drawn), the activation was 0.91% (active). `COC(=O)c1c(NC(=O)COC(=O)[C@@H](NS(=O)(=O)c2ccccc2)C(C)C)sc2c1CCC2` showed an activation of -1.44%. Compound `COc1ccc(N2CCN(CCNS(=O)(=O)c3ccc(Cl)s3)CC2)cc1` has an activation of -0.86%. `Cc1ccc(-c2nnc(SCC(=O)Nc3ccc(Oc4ccccc4)cc3)n2Cc2ccco2)cc1` was tested, and the activation was -1.75%. `O=C(CCn1nnc2ccccc2c1=O)N[C@@H](Cc1c[nH]c2ccccc12)C(=O)O` was tested, and the activation was -1.08%. `COc1cc(/C=C/C(=O)n2cnc3ccccc32)cc(OC)c1OC` showed an activation of -2.15%. `O=C(NC1CCCC1)C1CSCCS(=O)(=O)N1Cc1ccccc1` (stereo not drawn) gave an activation of -1.05%. For `CC(OC(=O)c1cc2ccccc2o1)C(=O)Nc1ccc(N2CCOCC2)cc1` (stereo not drawn), the activation was -1.36%. In the case of `COc1ccc(C(C(=O)NCc2ccccc2)n2c(=O)c(-c3ccccc3)nc3ccccc32)cc1` (stereo not drawn), the activation was -0.84%. For `Cc1cccc(NC(=O)c2cccc(C(=O)Nc3cccc(C)c3C)n2)c1C`, the activation was -0.53%. In the case of `Cc1ccc(NC(=O)c2cc([N+](=O)[O-])ccc2Cl)c(O)c1`, the activation was 1.5% (active). For `CN(C)CCNC(=O)c1ccc(Cl)c2cc3ccccc3nc12`, the activation was 2.74% (active). For `COC(=O)[C@]12C[C@H](CC(=O)NCc3ccccc3)C(=O)N(Cc3ccccc3)C1=C[C@H](COCc1ccccc1)O[C@@H]2C`, the activation was -1.73%. `CCOC(=O)[C@]12CCCCC/C=C\1N(Cc1ccc(OC)cc1)C(=O)[C@H]2CC(=O)N1CCOCC1` gave an activation of -0.98%. With `COC(=O)c1ccc(NC(=S)Nc2cccc(C)n2)cc1` the activation was -0.35%. In the case of `C=CCNc1nc(Nc2ccc(Cl)cc2)nc(OC)n1`, the activation was -0.26%. `CN(C)Cc1cn(-c2ccc(-c3noc4c3C(=O)N(CC(=O)N3CCOCC3)CC4)cc2)nn1` showed an activation of -0.67%. `Clc1ccc(-n2c(COc3ccccc3)nnc2SCc2nc3ccccc3[nH]2)cc1` showed an activation of -1.69%. For `Cc1ccc(NC(=O)c2csc3c2CCCC3)cc1`, the activation was 1.46% (active). `O=C(C1CCN(C2CCN(Cc3cccc4c3OCO4)CC2)CC1)N1CCOCC1` showed an activation of -0.29%. With `CC(CCN1CCC(C(O)(c2ccccc2)c2ccccc2)CC1)Oc1ccc([N+](=O)[O-])cc1Cl` (stereo not drawn) the activation was -0.24%. With `COc1ccc(O)c(C(=O)c2cnc3onc(C(C)C)c3c2)c1` the activation was -0.89%. In the case of `FC(F)(F)c1ccc2c3n(nc2c1)CCN=C3c1ccc(Cl)cc1`, the activation was 1.01% (active). In the case of `CN(Cc1ccc(F)cc1)C(=O)COc1ccc2ccccc2c1`, the activation was -0.45%. With `COc1ccc(C(=O)NCc2ccccc2C)cc1S(=O)(=O)NC1CCCC1` the activation was 0.92% (active). `O=C(NCCCc1ccccc1)[C@H](Cc1ccccc1)NC1(C(=O)NCCc2c[nH]c3ccccc23)CCC1` was tested, and the activation was -0.89%. Work on `Cc1ccc(-n2c(SCC(=O)Nc3cccc4ccccc34)nnc2-c2ccccn2)cc1` yielded an activation of -1.66%. In the case of `CC(=O)c1ccc(NC(=O)c2cc(-c3cccs3)on2)cc1`, the activation was -0.86%. `CC(C)(C)NC(=O)Cn1cnc2cc([N+](=O)[O-])ccc2c1=O` gave an activation of -1.52%. With `CCn1c2ccccc2c2cc(NC(=O)CSc3nnc(-c4ccccc4)n3-c3ccc(C)cc3)ccc21` the activation was -1.2%. In the case of `COC(=O)[C@]12C[C@H](CC(=O)NCC34CC5CC(CC(C5)C3)C4)C(=O)N(Cc3ccc(Cl)cc3Cl)C1=C[C@H](COCc1ccccc1)O[C@@H]2C`, the activation was -0.9%. Work on `CCOC(=O)[C@]12CCCC3=C1N(CCC3)C(=O)[C@@H](CC(=O)NCc1cccs1)C2` yielded an activation of -1.02%. `O=C(CN(C(=O)CCC(=O)Nc1nccs1)c1ccc(F)cc1)NCc1ccc2c(c1)OCO2` showed an activation of -0.97%. With `Cc1c(NC(=O)CN(C)CC(=O)Nc2ccc(F)c(F)c2F)c(=O)n(-c2ccccc2)n1C` the activation was -0.43%. With `c1ccc2sc(NN=C3CCCC3)nc2c1` the activation was 1.21% (active).
